Assay outcomes deposited in PubChem BioAssay by several laboratories.
GRIN3A LBD mod: NR3A (human) ligand-binding domain modulation. Tm shift relative to glycine control, % at 25 µM. NR3A LBD differential scanning fluorimetry, Tm shift; 0% = protein alone, 100% = glycine-bound protein. hit rate 2.5% among 340,000;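 active = melting temperature shift of at least 10% of the positive control shift, at one fixed dose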
sPLA2-III inh: Inhibits HGIII-sPLA2 liposome hydrolysis, primary screen; Q9NZ20; QFRET BODIPY PC-A2 liposome hydrolysis, fluorescence; inhibition, % at 12.2 µM; hit rate 0.56% among 370,000;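 active = inhibition above mean plus 3 SD of compounds lying within the high and low control bounds, cut at about 19% in these data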;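 also: 0% = median of test compound wells and 100% = no enzyme DMSO wells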
FAS-TE inh: blocks the thioesterase domain of human fatty acid synthase | P49327 | recombinant FAS-TE, OMFH fluorogenic substrate, fluorescence endpoint | inhibition, % at 15 µM | hit rate 0.67% among 360,000;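 active = compounds whose normalised, plate-corrected inhibition of enzyme fluorescence in the single-dose primary screen is 50% or more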;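 also: 0% = DMSO with enzyme and 100% = substrate without enzyme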
ADAM17 inh: ADAM17 inhibition, QFRET primary screen | P78536 | recombinant ADAM17, EDANS/DABCYL FRET peptide cleavage | inhibition, % at 6.95 µM | hit rate 0.83% among 370,000;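 active = inhibition above the mean of compounds lying between control limits plus 3 SD, set per campaign, cut at about 8.5% in these data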;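 also: 0% = DMSO-only wells as the low control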
ADAM10 inh: ADAM10 inhibition, QFRET primary screen; O14672; recombinant ADAM10, EDANS/DABCYL FRET peptide cleavage, 3 h; inhibition, % at 7 µM; hit rate 0.62% among 370,000; AID 720582;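 active = inhibition above a per-campaign cutoff equal to the mean of compounds falling between control-based bounds plus 3 SD, cut at about 20% in these data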;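 also: 0% = DMSO wells while the 100% control is not disclosed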
Target sequence (O14672 214-748 limits assumed): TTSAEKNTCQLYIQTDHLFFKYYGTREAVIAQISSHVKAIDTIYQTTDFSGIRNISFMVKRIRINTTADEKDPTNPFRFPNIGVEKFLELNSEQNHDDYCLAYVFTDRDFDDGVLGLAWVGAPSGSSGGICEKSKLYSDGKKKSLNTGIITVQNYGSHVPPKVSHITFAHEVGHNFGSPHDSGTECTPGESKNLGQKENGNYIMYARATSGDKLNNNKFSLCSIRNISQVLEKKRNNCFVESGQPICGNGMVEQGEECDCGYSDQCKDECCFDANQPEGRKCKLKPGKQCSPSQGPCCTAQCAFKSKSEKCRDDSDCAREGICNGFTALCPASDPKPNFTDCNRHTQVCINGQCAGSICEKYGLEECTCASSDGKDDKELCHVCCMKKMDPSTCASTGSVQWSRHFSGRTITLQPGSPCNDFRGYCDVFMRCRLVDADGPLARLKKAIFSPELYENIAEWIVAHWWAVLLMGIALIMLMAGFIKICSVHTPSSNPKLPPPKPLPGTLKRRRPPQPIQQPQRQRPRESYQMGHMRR
The depositor's hits bear a star; . = no result given. The list is not random: actives were taken first. Their share in the collection is about 4.3%.

SMILES	GRIN3A LBD mod	sPLA2-III inh	FAS-TE inh	ADAM17 inh	ADAM10 inh
CCOC(=O)N1CCN(S(=O)(=O)c2ccc(C(=O)NNc3nc4cc(C)cc(C)c4s3)cc2)CC1	-1	.	10	.	.
Cc1ccc(Cl)cc1NC(=O)Nc1cccs1	20*	-13	-8	-4	-15
O=C(Nc1ccccc1)c1ccc2c(c1)OCCO2	-1	-4	-6	0	-2
COC(=O)CSc1nc2nc(C)c(Br)cc2[nH]1	0	0	-8	2	-3
COc1ccc(C(=O)Nc2cccc([N+](=O)[O-])c2)cc1Br	22*	5	7	6	5
CC(C)CN1CN2CCc3ccccc3C2CS1(=O)=O (configuration not stated)	.	0	.	0	-4
CN(C)CCCN1CC(=O)N2CCc3ccc(Br)cc3C2CC1=O (configuration not stated)	.	-1	.	-2	0
C[C@H]1[C@H](N)CC[C@@]23CCCN2C(=O)CCC[C@@H]13	.	2	.	-2	-9
O=c1c2ccccc2nnn1CSc1ccccc1F	11*	-8	5	2	-1
CS(=O)(=O)NNC(=O)c1cc2cc3ccccc3nc2s1	0	2	-4	-1	-3
Cc1cccc(S(=O)(=O)c2c(N)n(-c3ccccc3)c3nc4ccccc4nc23)c1	12*	-4	11	-72	-273
COCCn1c(=NC(=O)c2ccc(S(=O)(=O)N3CCc4ccccc4C3)cc2)sc2cc(S(N)(=O)=O)ccc21	25*	-36	35	-176	-489
O=C(/C=C/Nc1ccc([N+](=O)[O-])cc1Br)c1cccc2ccccc12	13*	7	22	-3	-8
Cc1ccc(-c2nc(C3CCCN(S(=O)(=O)c4cccs4)C3)no2)cc1 (configuration not stated)	.	12	.	-2	2
CCOCCCNC(=O)C1(O)c2cc(Br)ccc2NC(=O)N1c1ccc(OCC)cc1 (configuration not stated)	12*	-3	-3	-5	-1
CSc1ccccc1NC(=O)CO/N=C(\C)c1cc2ccccc2o1	11*	2	27	0	2
CCOc1ccc(NC(=O)Nc2nc3ccc(S(C)(=O)=O)cc3s2)cc1	30*	1	0	-5	-3
C[C@@H]1ON(C)[C@H]2C[C@H]3c4[nH]c5c(-c6ccccc6)cccc5c4CCN3C[C@@H]12	.	-2	.	-21	-118
O=C(C=Cc1ccc(OCc2ccccc2)cc1)c1c(F)cccc1F	.	-2	.	2	0
O=C(Nc1ccccc1Cl)N1CCN(c2ccc3nnc(-c4ccccc4)n3n2)CC1	-11	.	4	.	.
Oc1ccc2ccccc2c1/C=N/Nc1nnc(-c2ncc[nH]2)c2ccccc12	21*	-5	18	5	7
COc1ccc(CN2C[C@H]3CCCN3c3cc(Br)ccc3S2(=O)=O)cc1	18*	.	19	.	.
Cc1cc(Cl)ccc1OCC(=O)NCCC(=O)O	2	-1	-6	0	-7
Cc1ccc(NC(=O)CSc2nc3nc(C)c(Br)cc3[nH]2)cc1F	14*	-18	-5	0	-2
COC(=O)c1ccc(Cn2ccc3ccc(-c4ccc5ccn(C(=O)c6ccccc6)c5c4)cc32)cc1	.	-2	.	-9	-30
SMILES	GRIN3A LBD mod	sPLA2-III inh	FAS-TE inh	ADAM17 inh	ADAM10 inh
CC1CCN(c2ccc(NC(=O)c3ccc(Br)o3)cc2)CC1	30*	14	3	4	4
COc1cccc(/C=N/n2c(N)c(S(=O)(=O)c3cccs3)c3nc4ccccc4nc32)c1	1	4	16	-3	-4
COC(=O)c1cc2c(c3c4cc(OC)ccc4n(C(=O)c4ccccc4)c13)C(=O)N(C1CCCCC1)C2	.	-3	.	-15	-41
O=C(CSc1nc2c(c(=O)[nH]1)CCCC2)N1CCOCC1	.	17	.	-2	-13
O=S(=O)(c1ccc(F)cc1F)N1CCN(CCO)CC1	13*	7	-4	-4	-9
COc1ccc(C2CC(=O)C(c3ccc(Br)cc3)=CN2Cc2ccccc2)cc1 (configuration not stated)	.	-1	.	1	-3
COc1ccc(CN(CCN2CCOCC2)C(=O)c2cc(F)ccc2F)cc1OC	.	1	.	2	-2
COc1ccccc1NC(=O)CSc1nc(O)cc(=O)n1-c1ccccc1OC	2	-9	-7	3	21*
NC(=O)CSc1nc2scc(-c3ccc(Cl)cc3)c2c(=O)n1Cc1ccccc1	13*	5	9	-1	1
CCN(CC)C(=O)CC[C@@H]1CC[C@]2(CCCN(Cc3cccnc3)C2)O1	.	4	.	-3	-7
CCOC(=O)c1c(C)[nH]sc1=S	3	5	-6	-2	1
COc1ccccc1OCCCOc1c(C)cc(C)cc1Br	16*	0	18	-1	1
O=C(Nc1cccc(Cl)c1)Nc1nc(-c2ccc(Cl)cc2)cs1	36*	-9	6	-2	10
CCN(CC)CC(=O)Nc1c(C)cc(C)cc1C	10*	.	.	.	.
O=C(C1CCN(c2nnc(N3CCCC3=O)s2)CC1)N1CCN(c2cccc(C(F)(F)F)c2)CC1	17*	5	-6	-5	1
CC(C)C[C@@]12C(=O)N(c3cccc(Cl)c3)C(=O)N1[C@H](c1ccc(Br)cc1)[C@@H]1C(=O)N(C(C)(C)C)C(=O)[C@@H]12	2	-1	50	2	2
CCOC(=O)N1CCN(C(=O)CN(c2ccc(OCC)cc2)S(C)(=O)=O)CC1	1	1	-5	-1	-4
Nc1c(S(=O)(=O)c2ccccc2)c2nc3ccccc3nc2n1/N=C/c1ccco1	13*	-7	24	-76	-267
CCOc1ccc2nc(NC(=O)c3ccc(OCC4CCCO4)cc3)sc2c1 (configuration not stated)	20*	-9	20	-53	-141
COc1ccccc1-c1nnc2n1N=C(c1ccc3c(c1)OCO3)CS2	.	-1	.	2	11
Clc1ccc(-n2ncc3c(NCc4ccc5c(c4)OCO5)ncnc32)cc1	12*	0	14	4	8
COc1ccc(CCC(=O)OCC(=O)c2ccc(C)cc2)cc1	56*	-8	16	-1	10
COC(=O)Cc1ccc(NC(=S)NCC(C)C)cc1	1	11	-6	-2	1
C[C@H]1[C@H](c2ccccc2)OC(O)([C@H](Cc2ccccc2)NC(=O)OC(C)(C)C)CN1C (some centres not stated)	.	-5	.	-6	-2
O=C(N/N=C/c1ccccc1)c1ccc(NC(=O)c2ccc(F)cc2)cc1	33*	-3	-5	1	9
CCOc1ccc(NC(=O)CN(C)CC(=O)Nc2ccccc2SC)cc1OCC	18*	-3	-8	-2	-3
